Screening data as filed in PubChem.
Many of the other results were omitted from the sample, so hits are more common in it than they were.
aSyn tox rescue: inhibitors of alpha-synuclein toxicity in yeast. S. cerevisiae alpha-synuclein toxicity rescue, BacTiter-Glo growth, 24 h. Potency, µM (series often up to 46.1 µM), hits mostly activators. actives 0.02% (n = 94,000); active = well fitted activation curve with a large enough effect; also: 0% is about no effect
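Growth restoration measured by BacTiter-Glo luminescence after 24 hr at 30 deg C; alpha-synuclein yeast, raffinose-pregrown to mid-log, were added at OD600=0.02 in galactose medium onto pinned compounds.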
The depositor's hits bear a star; i = inactive. Potency is read from the fitted curve at half-maximal effect.

SMILES | aSyn tox rescue
CSCCC(NS(=O)(=O)c1ccc2c(c1)oc(=O)n2C)C(=O)Nc1ccc(Cl)cc1 (configuration not stated) | i
CCN(CCCNC(=O)CSc1cc(=O)n(CC)c2ccccc12)c1ccccc1 | i
Cc1nc2scc(C)n2c(=O)c1S(=O)(=O)Nc1cccc(C(F)(F)F)c1 | 11µM*
CCOC(=O)c1ccc(NC(=O)c2cnn(-c3ccc(C)cc3C)c2C2CCN(C(=O)OC(C)(C)C)CC2)cc1 | i
CCCCNS(=O)(=O)c1ccc(C)c(-c2nnc3c4ccccc4c(C)nn23)c1 | i
COC(=O)c1scc(-c2ccccc2)c1S(=O)(=O)Nc1cccc(C)c1C | i
COc1cccc(NC(=O)CSc2nc(C)c(Cc3ccccc3)c(=O)[nH]2)c1 | i
CCOCCc1nn2c(=O)cc(COC(=O)c3ccc(NC(=O)c4ccc(F)cc4)cc3)nc2s1 | i
Cc1oc(-c2ccc(Cl)cc2)nc1CSCC(=O)NCc1ccccc1Cl | i
CCn1cc(C(=O)NCc2ccccc2Cl)c(=O)c2cc(S(=O)(=O)N3CCc4ccccc4C3)ccc21 | i
CN(C)c1ccc(NC(=O)C2(c3cccs3)CCOCC2)cc1 | i
COC(=O)c1ccc(NC(=O)c2cc3cc(C)ccc3n2C)cc1 | i
O=C(CCSCc1ccc(Cl)cc1)NCc1ccc(F)cc1Cl | i
Cc1cc(OCC(=O)Nc2ccc(-c3nc4cc(Cl)ccc4o3)cc2)cc(C)c1Cl | i
O=C(NCc1cccc(Br)c1)C1CCCCN1S(=O)(=O)c1ccc(F)cc1 (configuration not stated) | i
COc1cccc(NC(=O)c2cnc(SCC(=O)N3CCOCC3)n(C)c2=O)c1 | i
COCCCNC(=O)c1cc2n(n1)CCCN(Cc1ccc(C)cc1)C2=O | i
Cc1ccc(C2c3[nH]c4ccccc4c3CCN2C(=O)CSCc2ccc(F)cc2)cc1 (configuration not stated) | 16µM*
O=C(CSc1oc(-c2ccc(F)cc2)nc1S(=O)(=O)c1ccccc1)c1ccc(Cl)cc1 | i
CCOC(=O)c1c(NC(=O)CSc2cn(CCNC(=O)c3c(F)cccc3F)c3ccccc23)sc2c1CCCC2 | i
CCOc1ccc(CNC(=O)COc2cc(=O)n(C)c3ccccc23)cc1 | i
CCOC(=O)c1scc(-c2ccccc2)c1S(=O)(=O)Nc1ccccc1OC | i
COc1cc(CN(C(=O)COc2ccc(C)c(C)c2)c2ccccn2)cc(OC)c1OC | i
O=C(CCSCc1cccc(Cl)c1)NCc1ccc(F)cc1Cl | 28µM*
COC(=O)c1sc2cccc(F)c2c1S(=O)(=O)N1CCN(c2ccccc2OC)CC1 | i
SMILES | aSyn tox rescue
CCCCn1nc(NC(=O)c2cccc(Cl)c2)c2cc3cccc(C)c3nc21 | i
CCOc1ccccc1NC(=O)CSc1ccc2nc(-c3ccccc3)cn2n1 | i
Cc1cc(C)n(CC(=O)Nc2cc(F)ccc2F)c(=O)c1C#N | i
CCOc1ccc(CNC(=O)CS(=O)(=O)c2cccc3nsnc23)cc1 | i
CCOc1ccccc1NC(=O)Cn1c(=O)n(-c2ccc(C)c(C)c2)c(=O)c2c(C)c(C(=O)N(C)C)sc21 | i
Cc1ccc(CNC(=O)c2cc3c(=O)oc4ccc(C)cc4c3s2)cc1 | i
Cc1ccc(C2c3[nH]c4ccccc4c3CCN2C(=O)CSc2ccccc2)cc1 (configuration not stated) | 14µM*
COc1cc(NC(=O)C2CCN(c3nc4ccccc4nc3C(F)(F)F)CC2)cc(OC)c1 | i
Cc1oc(-c2cccc(Cl)c2)nc1CSCC(=O)NCc1ccccc1Cl | 20µM*
COc1cccc(CNS(=O)(=O)c2c(C)nc3scc(C)n3c2=O)c1 | i
CCc1ccc(NS(=O)(=O)c2c(-c3ccccc3)csc2C(=O)OC)cc1 | 25µM*
CSc1ccc(C2c3[nH]c4ccccc4c3CCN2C(=O)CCc2ccccc2)cc1 (configuration not stated) | i
O=C(CCC1CCCC1)N1CCc2c([nH]c3ccccc23)C1c1ccc(F)cc1 (configuration not stated) | i
COc1ccc(-c2nc(C)c(CCNC(=O)c3ccc(F)c(F)c3)s2)cc1 | i
O=C(CCSCc1ccccc1Cl)NCc1ccc(F)cc1Cl | i
CCc1ccccc1NC(=O)N1CCc2c([nH]c3ccccc23)C1c1ccc(C)cc1 (configuration not stated) | i
Cc1cc(C)cc(NC(=O)c2ccc3oc(=O)c(S(=O)(=O)c4ccc(F)cc4)cc3c2)c1 | i
Cc1nc2scc(C)n2c(=O)c1S(=O)(=O)Nc1cccc(O)c1 | i
CCc1ccccc1NC(=O)CCCn1c(=O)c2cccn2c2ccccc21 | i
Cc1ccc(S(=O)(=O)c2nc(-c3ccc(F)cc3)oc2SCC(=O)c2ccccc2)cc1 | i
O=C(CSc1nccn1Cc1ccc(F)cc1)Nc1ccc2c(c1)OCO2 | i
CCN1CCN(C(c2ccccc2Cl)c2sc3nc(-c4ccco4)nn3c2O)CC1 (configuration not stated) | i
CCc1ccccc1N(C)C(=O)Cn1cnc2sc(C)c(S(=O)(=O)N3CCC(C)CC3)c2c1=O | i
CCCCNc1sc(S(=O)(=O)CC)nc1S(=O)(=O)c1ccc(C)cc1 | i
Cc1csc2nc(COc3ccc(NC(=O)COc4ccc(F)cc4)cc3)cc(=O)n12 | i
SMILES | aSyn tox rescue
CN(C)CCNC(=O)CCCN1C(=O)c2cccnc2Oc2ccc(Cl)cc21 | i
CC1(C)CC(=O)c2cc(-c3nc(-c4ccc(F)cc4)cs3)c(=O)[nH]c2C1 | i
Cc1ccc2oc(=O)c3cc(C(=O)NCc4ccc(Cl)cc4)sc3c2c1 | i
COc1ccc(NC(=O)Cn2c(=O)oc3cc(S(=O)(=O)N4CCCCC4C)ccc32)cc1 (configuration not stated) | i
CCOc1ccc(C2c3[nH]c4ccccc4c3CCN2C(=O)CSc2ccccc2)cc1 (configuration not stated) | i
COc1ccc(-n2c(SCC(=O)NC3CCCCC3)nc3c([nH]c4ccccc43)c2=O)cc1 | i
CC(C)(C)c1ccc(CN(Cc2ccco2)c2cnc(S(C)(=O)=O)nc2C(=O)Nc2ccc(F)cc2)cc1 | i
O=C1CCCc2[nH]c(=O)c(-c3nc(-c4cccc([N+](=O)[O-])c4)cs3)cc21 | i
O=C(NCCc1ccc(Cl)cc1)c1cccn1-c1nnc(N2CCCC2)s1 | i
COc1ccc(N(C)S(=O)(=O)c2ccc3c(c2)n(C)c(=O)c(=O)n3C)cc1 | i
Cc1ccc(-c2nc(S(=O)(=O)c3ccc(C)cc3)c(SCC(=O)c3ccccc3)o2)cc1 | 18µM*
Cn1c(=O)oc2cc(S(=O)(=O)N3CCC(C(=O)N4CCN(c5ccccc5F)CC4)CC3)ccc21 | i
Cc1ccc(C(=O)c2oc3ccccc3c2NC(=O)c2cc(=O)c3cc(C)ccc3o2)cc1 | i
CCOc1ccccc1NC(=O)c1sc2nc3c(cc2c1N)CN(Cc1ccccc1)CC3 | i
CCc1ccc(S(=O)(=O)c2cn(Cc3ccccc3)c3cc(N4CCCC4)c(F)cc3c2=O)cc1 | i
O=C(Cc1ccc(F)cc1)NCCc1csc2nc(-c3ccccc3F)nn12 | i
Cc1cn2c(=O)cc(COC(=O)c3ccc(NC(=O)c4ccccc4C)cc3)nc2s1 | i
Cc1ccc(S(=O)(=O)CCC(=O)Nc2ccc(Br)cc2C)cc1 | i
Cc1ccc(C)c(CN2CCCN(Cc3ccc(F)cc3)S2(=O)=O)c1 | i
